Inconclusive results are not listed. Activity calls are given as the source filed them. Unless noted, the call rests on the fitted dose curve; in most records, active means well fitted curve in the direction sought with a large enough effect; inconclusive means small, poorly fitted or top-dose-only effect, or another doubt; inactive means no such curve, though single readings can be large; an effect the other way counts as inactive or inconclusive.
What was measured:
[1] = molecular target: Lysosomal acid glucosylceramidase (Homo sapiens) (UniProt P04062); assay: Glucocerebrosidase-p2 (AID 348; in the data active means potency below about 10 µM; further: potency means the concentration at half of the fitted maximal effect); details: purified GBA, blue fluorogenic substrate, 40 min
Lysosomal acid glucosylceramidase (Homo sapiens), sequence (P04062 whole entry, looked up): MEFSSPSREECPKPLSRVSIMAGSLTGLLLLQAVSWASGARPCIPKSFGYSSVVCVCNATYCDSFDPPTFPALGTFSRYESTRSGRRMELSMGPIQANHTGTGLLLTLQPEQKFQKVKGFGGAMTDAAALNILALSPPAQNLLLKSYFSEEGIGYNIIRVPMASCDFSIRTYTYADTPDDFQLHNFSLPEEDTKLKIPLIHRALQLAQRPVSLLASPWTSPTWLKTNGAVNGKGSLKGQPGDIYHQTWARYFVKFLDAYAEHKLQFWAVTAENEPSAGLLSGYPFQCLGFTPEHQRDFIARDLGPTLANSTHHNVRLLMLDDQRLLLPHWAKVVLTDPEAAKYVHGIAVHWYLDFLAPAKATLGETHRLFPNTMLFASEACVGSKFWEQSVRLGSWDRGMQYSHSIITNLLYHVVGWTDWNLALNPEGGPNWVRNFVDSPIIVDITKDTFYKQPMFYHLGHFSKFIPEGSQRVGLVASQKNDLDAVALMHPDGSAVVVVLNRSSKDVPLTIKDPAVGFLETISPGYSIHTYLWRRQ
Method in brief: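 Compounds titrated from 0.6 nM upwards against 0.2 nM enzyme in pH 5.9 citric acid/KH2PO4, taurocholate, tween-20; blue fluorogenic substrate 80 uM, 40 min room temperature, stopped and read Ex 365/Em 440 for AC50.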

[2] = AP1 Signaling Pathway (AID 357; active means well fitted curve in either direction with a large enough effect, not every such curve was filed as active;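 further: ME-180 reporter cells stimulated with EGF at its EC50 level; on the % scale 0 is the no-effect control and ±100 the full control effect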); details: ME-180 AP-1-bla reporter, EGF-induced, beta-lactamase ratio, 5 h; at 7.69 µM (top of the series) unless noted
Method in brief: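 Read-out was the 460nm/530nm emission ratio (excitation 405nm) after CCF4 loading for 2.5 hours at room temperature. Cells carried an AP-1-driven beta-lactamase reporter, were stimulated with EC50 EGF plus compound for 5 hours, and AC50 values came from titrations.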

[3] = molecular target: Cytochrome P450 1A2 (Homo sapiens) (UniProt P05177); assay: p450-cyp1a2 (AID 410; calls by dose curve; further: potency means the concentration at half of the fitted maximal effect); details: recombinant CYP1A2, luciferin-ME demethylation, luminescence; series mostly up to 57 µM
Cytochrome P450 1A2 (Homo sapiens), sequence (P05177 whole entry, looked up): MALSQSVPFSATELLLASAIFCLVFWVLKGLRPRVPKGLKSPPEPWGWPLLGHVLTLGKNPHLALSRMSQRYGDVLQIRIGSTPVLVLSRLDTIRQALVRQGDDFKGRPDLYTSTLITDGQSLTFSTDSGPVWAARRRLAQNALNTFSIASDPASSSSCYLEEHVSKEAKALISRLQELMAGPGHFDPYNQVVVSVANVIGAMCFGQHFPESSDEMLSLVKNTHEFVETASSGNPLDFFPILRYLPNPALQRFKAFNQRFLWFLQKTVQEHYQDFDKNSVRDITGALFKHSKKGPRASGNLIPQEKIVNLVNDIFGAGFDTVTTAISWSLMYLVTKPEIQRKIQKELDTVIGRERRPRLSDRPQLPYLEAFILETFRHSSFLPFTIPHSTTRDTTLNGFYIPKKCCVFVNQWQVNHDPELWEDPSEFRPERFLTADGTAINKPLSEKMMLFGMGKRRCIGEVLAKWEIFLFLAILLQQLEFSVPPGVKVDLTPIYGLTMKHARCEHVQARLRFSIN
Method in brief: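 Human CYP1A2 (20nM) demethylated Luciferin-ME at its Km (100uM) in 100mM KPO4. After 10 min compound preincubation, NADPH regeneration ran the reaction 60 min at room temperature. Luciferin was read by luminescence, normalized to 57 uM furafylline.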

[4] = NFAT Signaling Pathway (AID 444; active means well fitted curve in either direction with a large enough effect, not every such curve was filed as active;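 further: carbachol stimulus at about its EC50 of 1 µM final; on the % scale 0 is the no-effect control and ±100 the full control effect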); details: Jurkat NFAT-bla M1, carbachol, beta-lactamase ratio, 5 h; at 7.69 µM (top of the series) unless noted
Method in brief: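 Jurkat cells with NFAT-driven β-lactamase reporter and co-expressed M1 receptor, stimulated with carbachol (final 1 uM, ~EC50), compound titration, 5 h at 37 °C. CCF4 loaded 1 h at RT; 460/530 nm ratio gave %activity and AC50.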

[5] = Stat Signaling Pathway (AID 446; active means well fitted curve in either direction with a large enough effect, not every such curve was filed as active;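 further: ME-180 cervical cancer cells given 40 pM IL-6 alongside compound; SIE-controlled beta-lactamase reporter measured as 460/530 nm FRET emission ratio; on the % scale 0 is the no-effect control and ±100 the full control effect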); details: ME-180 SIE beta-lactamase reporter, IL-6 stimulated, 5 h; at 7.69 µM (top of the series) unless noted
Method in brief: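 Screening format detects activators and inhibitors alike: ME-180 SIE-bla cells stimulated at 40 pM IL-6 for 5 hrs with compound, then dual-emission beta-lactamase read at 405 nm excitation.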

[6] = molecular target: Glucocorticoid receptor (Homo sapiens) (UniProt P04150); assay: GR-GFP Redistribution (AID 450;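 active means compounds whose dose series gives a full or clear partial fitted curve of increased nuclear translocation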; further: potency means the concentration at half of the fitted maximal effect); details: U2OS GR-GFP nuclear translocation, laser cytometry, 2 h
Glucocorticoid receptor (Homo sapiens), sequence (P04150 whole entry, looked up, the tested form may be a part): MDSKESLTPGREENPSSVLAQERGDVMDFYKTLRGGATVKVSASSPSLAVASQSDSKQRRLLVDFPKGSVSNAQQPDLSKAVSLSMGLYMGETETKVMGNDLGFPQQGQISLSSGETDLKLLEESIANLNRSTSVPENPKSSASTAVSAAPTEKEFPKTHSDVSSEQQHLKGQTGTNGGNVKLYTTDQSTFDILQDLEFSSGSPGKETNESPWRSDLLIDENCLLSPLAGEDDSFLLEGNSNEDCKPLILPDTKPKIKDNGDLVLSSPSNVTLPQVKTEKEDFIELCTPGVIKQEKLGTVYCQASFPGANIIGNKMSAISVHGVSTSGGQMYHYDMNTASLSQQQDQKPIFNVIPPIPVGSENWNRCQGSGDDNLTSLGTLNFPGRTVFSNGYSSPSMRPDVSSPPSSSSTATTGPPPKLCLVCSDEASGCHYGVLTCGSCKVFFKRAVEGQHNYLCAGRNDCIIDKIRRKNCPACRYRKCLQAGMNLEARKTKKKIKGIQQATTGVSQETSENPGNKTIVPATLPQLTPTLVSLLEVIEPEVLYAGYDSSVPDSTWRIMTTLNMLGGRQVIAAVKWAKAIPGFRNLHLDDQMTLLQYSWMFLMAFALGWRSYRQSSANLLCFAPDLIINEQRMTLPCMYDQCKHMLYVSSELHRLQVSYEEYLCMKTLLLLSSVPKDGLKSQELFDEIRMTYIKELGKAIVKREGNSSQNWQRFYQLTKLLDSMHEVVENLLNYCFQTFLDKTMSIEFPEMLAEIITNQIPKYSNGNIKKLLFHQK

[7] = molecular target: Glucocorticoid receptor (Homo sapiens) (UniProt P04150); assay: GR-EFC Redistribution (AID 451; calls by dose curve; further: potency means the concentration at half of the fitted maximal effect); details: CHO-K1 GR-EFC translocation, beta-gal luminescence, 2 h
Method in brief: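 CHO-K1 cells expressing nuclear EA and GR-ED fragments of b-gal; compounds titrated up to 46 uM final, 2 h at 37 C. GR nuclear translocation read as complemented b-gal luminescence after 1 h RT detection.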

[8] = molecular target: Mitogen-activated protein kinase 10 (Mus musculus) (UniProt Q61831); assay: JNK3 AlphaScreen Assay (AID 530; active means well fitted curve in either direction with a large enough effect, not every such curve was filed as active;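 further: kinase came from lysate of stimulated human HepG2 cells; signal reports phosphorylation of biotinylated GST-cJun 1-79 at Ser73 with 10 µM ATP; on the % scale 0 is the no-effect control and ±100 the full control effect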); details: JNK3 lysate, c-Jun phosphorylation; series mostly up to 57.1 µM
Method in brief: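 qHTS format: compounds tested as titrations against IL-1beta/TNF-alpha-activated HepG2 lysate JNK3 with biotin-GST-cJun substrate and 10 uM ATP at room temperature. Loss of anti-phospho-cJun AlphaScreen signal indicates inhibition.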

[9] = molecular target: 3',5'-cyclic-AMP phosphodiesterase 4B (Homo sapiens) (UniProt Q07343); assay: qHTS Assay for Inhibitors of PDE-IV (AID 607; active means well fitted activation curve with a large enough effect in the main read-out, with a control signal flat, not every such curve was filed as active; further: % of control where 0% means no effect); details: HEK293 ACTOne CNG channel cells, membrane potential fluorescence; series mostly up to 22.9 µM
3',5'-cyclic-AMP phosphodiesterase 4B (Homo sapiens), sequence (Q07343 whole entry, looked up): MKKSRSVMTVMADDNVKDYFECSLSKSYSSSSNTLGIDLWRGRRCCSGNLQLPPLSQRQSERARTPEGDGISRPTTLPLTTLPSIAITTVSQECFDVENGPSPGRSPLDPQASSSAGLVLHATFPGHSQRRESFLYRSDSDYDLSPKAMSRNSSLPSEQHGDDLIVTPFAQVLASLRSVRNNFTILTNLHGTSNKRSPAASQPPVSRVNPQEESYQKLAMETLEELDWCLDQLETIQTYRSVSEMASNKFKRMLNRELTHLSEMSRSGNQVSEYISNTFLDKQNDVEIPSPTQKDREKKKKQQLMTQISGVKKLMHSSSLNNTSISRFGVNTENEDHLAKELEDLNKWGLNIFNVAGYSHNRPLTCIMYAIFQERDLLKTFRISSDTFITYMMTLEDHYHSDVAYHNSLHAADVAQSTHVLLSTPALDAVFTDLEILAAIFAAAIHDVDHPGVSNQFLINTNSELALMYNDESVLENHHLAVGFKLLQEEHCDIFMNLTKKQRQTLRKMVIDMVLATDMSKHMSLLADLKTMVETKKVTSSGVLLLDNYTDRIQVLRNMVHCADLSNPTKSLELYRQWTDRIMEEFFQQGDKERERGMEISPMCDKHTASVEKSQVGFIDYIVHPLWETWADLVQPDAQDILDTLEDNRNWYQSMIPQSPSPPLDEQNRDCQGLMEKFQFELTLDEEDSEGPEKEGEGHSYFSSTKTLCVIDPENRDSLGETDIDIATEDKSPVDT
Method in brief: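 The readout is membrane depolarisation from a cAMP-sensing CNG channel, detected with a potential dye at ex 535/em 590. Cells were HEK293-derived (endogenous PDE-IV) at 1000 cells/well, titrated up to 22.9 uM final.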

[10] = molecular target: Dual specificity protein kinase CLK4 (Homo sapiens) (UniProt Q9HAZ1); assay: qHTS Assay for Inhibitors of CDC-like Kinase 4 (Kinase-Glo Assay) (AID 1770); details: recombinant Clk4, Kinase-Glo ATP depletion luminescence; series mostly up to 66.7 µM; further: nearly all actives have a fitted effect of over 65% in size; further: potency means the concentration at half of the fitted maximal effect
Dual specificity protein kinase CLK4 (Homo sapiens), sequence (Q9HAZ1 whole entry, looked up): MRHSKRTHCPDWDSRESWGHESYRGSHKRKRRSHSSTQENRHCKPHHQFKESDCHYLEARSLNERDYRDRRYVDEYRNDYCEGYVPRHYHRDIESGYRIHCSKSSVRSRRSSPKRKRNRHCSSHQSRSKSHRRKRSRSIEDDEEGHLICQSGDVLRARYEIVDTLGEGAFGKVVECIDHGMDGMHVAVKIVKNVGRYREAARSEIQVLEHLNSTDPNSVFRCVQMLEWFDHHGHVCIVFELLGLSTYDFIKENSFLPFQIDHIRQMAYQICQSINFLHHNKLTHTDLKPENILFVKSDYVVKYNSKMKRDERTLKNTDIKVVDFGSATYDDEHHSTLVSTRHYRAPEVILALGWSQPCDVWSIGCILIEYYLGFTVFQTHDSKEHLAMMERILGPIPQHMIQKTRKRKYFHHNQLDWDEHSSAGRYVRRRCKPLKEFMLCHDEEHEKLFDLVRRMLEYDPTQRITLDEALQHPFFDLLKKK
Method in brief: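 Clk4 25 nM, RS peptide 100 uM, ATP 1 uM, pH 7.5 Tris, 10 mM MgCl2, 2.5 mM DTT; 4.5 h RT; ATP depletion read by Kinase-Glo luminescence.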

[11] = molecular target: Dual specificity protein kinase CLK4 (Homo sapiens) (UniProt Q9HAZ1); assay: qHTS Assay for Inhibitors of CDC-like Kinase 4 (ADP-Glo Assay) (AID 1771); details: recombinant CLK4, ADP-Glo luminescence; series mostly up to 80 µM; further: nearly all actives have a fitted effect of over 70% in size; further: potency means the concentration at half of the fitted maximal effect
Method in brief: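 Clk4 (25 nM) was incubated 1 hr at room temperature with 100 uM RS repeat peptide and 1 uM ATP in buffer with 2 mM MgCl2, 0.5 mM EGTA, 2.5 mM DTT. ADP formed was quantified by ADP-Glo luminescence.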

[12] = molecular target: Ubiquitin carboxyl-terminal hydrolase 1 (Homo sapiens) (UniProt O94782); assay: Inhibitors of USP1/UAF1: Pilot qHTS (AID 504865); details: purified USP1/UAF1, Ub-rhodamine cleavage fluorescence; series mostly up to 54.9 µM;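 further: rhodamine fluorescence freed from ubiquitin-rhodamine substrate followed over time; top concentration of the series differs between compounds; on the % scale 0 is the no-effect control and ±100 the full control effect; nearly all actives have a fitted effect of over 35% in size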
Ubiquitin carboxyl-terminal hydrolase 1 (Homo sapiens), sequence (O94782 whole entry, looked up): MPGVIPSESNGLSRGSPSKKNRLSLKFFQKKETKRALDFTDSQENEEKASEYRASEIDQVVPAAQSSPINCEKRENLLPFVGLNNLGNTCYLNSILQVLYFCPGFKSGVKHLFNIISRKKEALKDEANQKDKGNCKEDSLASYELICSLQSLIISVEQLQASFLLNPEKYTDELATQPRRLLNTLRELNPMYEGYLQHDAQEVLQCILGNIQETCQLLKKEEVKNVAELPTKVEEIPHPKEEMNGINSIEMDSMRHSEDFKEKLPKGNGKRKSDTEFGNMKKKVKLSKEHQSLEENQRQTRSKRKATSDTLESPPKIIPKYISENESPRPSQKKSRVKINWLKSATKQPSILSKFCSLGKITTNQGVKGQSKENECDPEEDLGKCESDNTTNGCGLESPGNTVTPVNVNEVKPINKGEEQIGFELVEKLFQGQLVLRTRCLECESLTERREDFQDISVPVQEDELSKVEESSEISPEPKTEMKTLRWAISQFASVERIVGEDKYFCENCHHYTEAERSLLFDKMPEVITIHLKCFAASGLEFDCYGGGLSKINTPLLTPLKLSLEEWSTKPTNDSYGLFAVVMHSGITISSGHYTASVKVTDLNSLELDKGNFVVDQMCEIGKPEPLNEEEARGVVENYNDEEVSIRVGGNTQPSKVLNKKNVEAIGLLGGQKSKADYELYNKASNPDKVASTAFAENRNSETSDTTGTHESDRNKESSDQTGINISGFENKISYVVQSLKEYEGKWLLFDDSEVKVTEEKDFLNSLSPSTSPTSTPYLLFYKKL
Method in brief: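 Enzyme-free wells gave the negative control, while test wells held 1nM USP1/UAF1 preincubated with compound for 15 min at room temperature. Ub-Rho at 150nM final started the reaction, and fluorescence at 480/540 nm was recorded kinetically.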

[13] = Primary qHTS for small molecule stabilizers of the endoplasmic reticulum resident proteome: Secreted ER Calcium Modulated Protein (SERCaMP) assay (AID 1508630); details: SH-SY5Y GLuc-SERCaMP (Gaussia luciferase released on ER calcium loss) secretion, thapsigargin, luminescence; series mostly up to 38.4 µM; further: on the % scale 0 is the no-effect control and ±100 the full control effect
Method in brief: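 GLuc-SERCaMP-expressing SH-SY5Y cells, pretreated 16 h with compound, are challenged with thapsigargin to empty ER calcium stores; after 4 h, coelenterazine is added directly to the medium and luminescence is imaged.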

[14] = molecular target: Cytochrome P450 3A4 (Homo sapiens) (UniProt P08684); assay: qHTS Assay for Activators of Cytochrome P450 3A4 (AID 885); details: recombinant CYP3A4, Luciferin-PPXE luminescence, 60 min; series mostly up to 57.1 µM; further: nearly all actives have a fitted effect of over 65% in size
Cytochrome P450 3A4 (Homo sapiens), sequence (P08684 whole entry, looked up): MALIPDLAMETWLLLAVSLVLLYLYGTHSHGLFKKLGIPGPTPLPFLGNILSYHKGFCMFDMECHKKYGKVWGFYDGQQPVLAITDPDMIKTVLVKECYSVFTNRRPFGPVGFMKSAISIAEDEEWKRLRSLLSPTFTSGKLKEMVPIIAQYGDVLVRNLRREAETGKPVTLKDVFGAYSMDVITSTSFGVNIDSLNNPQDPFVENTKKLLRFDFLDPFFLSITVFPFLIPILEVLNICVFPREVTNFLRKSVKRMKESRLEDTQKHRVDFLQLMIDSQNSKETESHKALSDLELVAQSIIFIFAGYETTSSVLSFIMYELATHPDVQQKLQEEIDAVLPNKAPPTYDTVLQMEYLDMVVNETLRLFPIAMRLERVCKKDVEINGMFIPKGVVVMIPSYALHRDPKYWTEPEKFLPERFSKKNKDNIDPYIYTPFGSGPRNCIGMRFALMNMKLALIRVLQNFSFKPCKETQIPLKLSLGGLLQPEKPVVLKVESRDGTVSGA
Method in brief: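 Steps: enzyme/substrate mix dispensed; compound added, 10 min RT; NADPH regeneration solution added, 60 min RT; luciferin detection buffer stops reaction; 20 min later luminescence measured.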

[15] = molecular target: Cytochrome P450 3A4 (Homo sapiens) (UniProt P08684); assay: qHTS Assay for Inhibitors and Substrates of Cytochrome P450 3A4 (AID 884); details: recombinant CYP3A4, Luciferin-PPXE luminescence; series mostly up to 57.1 µM; further: potency means the concentration at half of the fitted maximal effect; nearly all actives have a fitted effect of over 50% in size
Method in brief: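 20 nM human CYP3A4 with 25 uM Luciferin-PPXE (at KM) in 200 mM KPO4, preincubated 10 min with compound; NADPH regeneration started a 60 min RT reaction. Luciferin detected by luminescence, normalized to 57 uM ketoconazole as full inhibition.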

[16] = qHTS Assay for Identification of Small Molecule Agonists for Hypoxia Response Element Signaling Pathway (AID 914; active means well fitted activation curve with a large enough effect in the signal ratio, with a control signal flat, not every such curve was filed as active; the % refers to the signal ratio; further: % of control where 0% means no effect); details: ME-180 (cervical carcinoma) HRE-bla reporter, beta-lactamase ratio, CoCl2, 17 h; activation: stronger effect = higher value
Method in brief: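 Read-out: CCF4 FRET ratio of 460nm to 530nm emission (excitation 405nm) after 2.5 hours at room temperature, taken from HRE-bla ME-180 cells that had been exposed to compound and EC50 CoCl2 for 17 hours.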

[17] = molecular target: Dual specificity protein kinase CLK4 (Homo sapiens) (UniProt Q9HAZ1); assay: qHTS Assay for Inhibitors of CDC-like Kinase 4 (ADP-FP Assay) (AID 1795); details: Transcreener ADP fluorescence polarization; series mostly up to 50 µM; further: potency means the concentration at half of the fitted maximal effect; nearly all actives have a fitted effect of over 60% in size
Method in brief: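 Kinase activity was followed as ADP output, converted from fluorescence polarization with a calibration curve. Reactions ran one hour at low ATP (1 uM) with RS peptide substrate.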

[18] = molecular target: Cytochrome P450 2C19 (Homo sapiens) (UniProt P33261); assay: qHTS Assay for Inhibitors and Substrates of Cytochrome P450 2C19 (AID 899); details: recombinant CYP2C19, luciferin-H EGE luminescence; series mostly up to 57.1 µM; further: potency means the concentration at half of the fitted maximal effect; nearly all actives have a fitted effect of over 60% in size
Cytochrome P450 2C19 (Homo sapiens), sequence (P33261 whole entry, looked up): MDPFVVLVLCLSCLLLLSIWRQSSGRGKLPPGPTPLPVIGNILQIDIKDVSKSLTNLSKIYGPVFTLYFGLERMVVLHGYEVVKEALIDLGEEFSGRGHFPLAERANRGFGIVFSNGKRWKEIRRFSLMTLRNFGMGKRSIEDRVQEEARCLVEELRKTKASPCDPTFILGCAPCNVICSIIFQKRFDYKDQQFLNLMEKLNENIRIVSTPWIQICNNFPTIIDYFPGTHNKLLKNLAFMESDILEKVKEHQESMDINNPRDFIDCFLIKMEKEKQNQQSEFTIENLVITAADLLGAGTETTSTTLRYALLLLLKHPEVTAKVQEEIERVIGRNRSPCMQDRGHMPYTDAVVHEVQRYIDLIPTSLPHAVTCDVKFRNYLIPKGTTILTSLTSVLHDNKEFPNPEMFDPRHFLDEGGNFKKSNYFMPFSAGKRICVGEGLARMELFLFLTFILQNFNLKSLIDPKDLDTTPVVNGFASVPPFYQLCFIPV
Method in brief: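 Luminescent read-out of luciferin formed from Luciferin-H EGE (10uM, equal to KM). Enzyme 5nM in 50mM KPO4; compound added, 10 min at 37C, then NADPH regenerating system for 60 min at 37C. Full inhibition defined by 57uM ketoconazole.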

Cc1noc(C)c1-c1ccc2ncnc(N3CCC(C(=O)O)CC3)c2c1
active: Potency [3] 25.1 µM | Potency [10] 25.1 µM | Potency [11] 25.1 µM
inactive: Potency [1] > 11.4 µM | activity change, negative = inhibition [2] 8.06% | activity change, negative = inhibition [4] -4.03% | activity, negative = inhibition [5] 10.8% | Potency [6] > 46 µM | Potency [7] > 46 µM | Potency [8] | Potency [9] | Potency [12] | outcome [13]

Cc1noc(C)c1-c1nccc(NCc2cccs2)n1
inactive: Potency [1] > 11.4 µM | activity change, negative = inhibition [2] 3.65% | activity change, negative = inhibition [4] -16.6% | activity, negative = inhibition [5] 2.65% | Potency [6] > 46 µM | Potency [7] > 46 µM | Potency [8] | Potency [14] | outcome [13]
active: Potency [3] 0.501 µM | Potency [10] 22.4 µM | Potency [11] 35.5 µM

COc1ccc(-n2c(=O)c(-c3ccccc3)nc3cncnc32)cc1
inactive: Potency [1] > 11.4 µM | activity change, negative = inhibition [2] -26.7% | activity change, negative = inhibition [4] 8.64% | activity, negative = inhibition [5] -9.27% | Potency [6] > 9.22 µM | Potency [7] > 46 µM | Potency [8] | Potency [9] | Potency [14] | Potency [10] | Potency [11] | Potency [12] | outcome [13]
active: Potency [3] 3.98 µM

c1csc(CNc2ncncc2-c2ccoc2)c1
inactive: Potency [1] > 11.4 µM | activity change, negative = inhibition [2] -12.1% | activity change, negative = inhibition [4] 3.52% | activity, negative = inhibition [5] -10.5% | Potency [7] > 46 µM | Potency [8] | Potency [9] | Potency [14] | activation [16] 2.26% | Potency [10] | Potency [11] | Potency [12] | outcome [13]
active: Potency [3] 2 µM | Potency [15] 2 µM

COc1ccc2[nH]cc(CCNc3cc(-c4ccc5c(c4)OCO5)ncn3)c2c1
active: Potency [10] 3.98 µM | Potency [11] 3.16 µM | Potency [17] 2.51 µM
inactive: activity change, negative = inhibition [4] 19.3% | Potency [6] > 46 µM | Potency [7] > 46 µM | Potency [12] | outcome [13]

CCNc1ncc2nc(-c3cn(C)c4ccccc34)c(=O)n(Cc3cccs3)c2n1
active: Potency [3] 6.31 µM
inactive: Potency [1] > 11.4 µM | activity change, negative = inhibition [2] -13.1% | activity change, negative = inhibition [4] 8.06% | activity, negative = inhibition [5] 23.5% | Potency [6] > 9.22 µM | Potency [7] > 46 µM | Potency [8] | Potency [9] | Potency [10] | Potency [11] | Potency [12] | outcome [13]

CN(C)c1ccc(-c2cncnc2-n2ccnc2)cc1
active: Potency [3] 2.51 µM | Potency [15] 2.51 µM | Potency [18] 3.98 µM | Potency [10] 14.1 µM | Potency [11] 25.1 µM
inactive: Potency [1] > 11.4 µM | activity change, negative = inhibition [2] -3.44% | activity change, negative = inhibition [4] 4.48% | activity, negative = inhibition [5] 10.2% | Potency [6] > 46 µM | Potency [7] > 46 µM | Potency [8] | Potency [9] | Potency [14] | Potency [12] | outcome [13]

From PubChem BioAssay (NCATS)
